From the supplement of paper PMC11732987, “Enantioselective OTUD7B fragment discovery through chemoproteomics screening and high-throughput optimisation” (Communications Chemistry, 2025)

Legend:
Assay in all cases: log2 ratio of Biotin-Ahx-Ub-VS probe labelling (fragment/DMSO); higher = less target engagement (more negative = stronger competition), active = hit call of the paper (q ≤ 0.05, log2 ratio ≤ -1)
Settings in all cases: compound concentration: 200 uM; treatment time: 3 h
USP16 = USP16 (UniProt Q9Y5T5)
Sequence of USP16 (Q9Y5T5 whole entry, looked up, the tested form may be a part): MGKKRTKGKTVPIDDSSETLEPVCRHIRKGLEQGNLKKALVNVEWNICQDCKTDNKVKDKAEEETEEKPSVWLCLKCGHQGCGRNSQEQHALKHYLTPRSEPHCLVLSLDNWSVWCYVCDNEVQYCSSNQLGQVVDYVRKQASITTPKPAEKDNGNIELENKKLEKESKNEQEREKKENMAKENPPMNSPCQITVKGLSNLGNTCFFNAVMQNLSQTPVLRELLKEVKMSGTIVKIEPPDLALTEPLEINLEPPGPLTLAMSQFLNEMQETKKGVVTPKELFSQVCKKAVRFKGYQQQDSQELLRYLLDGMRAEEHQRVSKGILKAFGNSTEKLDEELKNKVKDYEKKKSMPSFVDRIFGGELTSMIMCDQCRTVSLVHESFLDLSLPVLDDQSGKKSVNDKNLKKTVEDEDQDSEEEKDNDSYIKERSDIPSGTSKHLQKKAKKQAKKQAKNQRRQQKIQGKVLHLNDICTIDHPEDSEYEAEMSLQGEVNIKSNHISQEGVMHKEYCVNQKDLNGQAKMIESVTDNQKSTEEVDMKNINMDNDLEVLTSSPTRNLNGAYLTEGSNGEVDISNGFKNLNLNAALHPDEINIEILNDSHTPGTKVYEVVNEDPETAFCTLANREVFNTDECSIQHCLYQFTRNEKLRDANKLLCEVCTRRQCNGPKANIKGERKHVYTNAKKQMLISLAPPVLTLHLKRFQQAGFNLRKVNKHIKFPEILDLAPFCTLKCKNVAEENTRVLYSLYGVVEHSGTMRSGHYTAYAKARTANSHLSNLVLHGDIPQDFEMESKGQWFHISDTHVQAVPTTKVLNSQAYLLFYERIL
Method in brief: (§1)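 Using Biotin-Ahx-Ub-VS at 0.5 µM final for 1 h, DUBs were labelled in HEK293T lysate (495 µg per sample) that had first been treated in triplicate with fragment at 200 µM or vehicle for 3 h. NeutrAvidin enrichment, LysC and trypsin digestion and diaPASEF LC-MS/MS followed. Spectronaut label-free quantities were global-median-normalised. Values are average log2 fragment/vehicle ratios by unpaired t-test, using proteins with ≥2 unique peptides.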

USP19 = molecular target: T1, USP19 (UniProt O94966)
T1 sequence (whole entry): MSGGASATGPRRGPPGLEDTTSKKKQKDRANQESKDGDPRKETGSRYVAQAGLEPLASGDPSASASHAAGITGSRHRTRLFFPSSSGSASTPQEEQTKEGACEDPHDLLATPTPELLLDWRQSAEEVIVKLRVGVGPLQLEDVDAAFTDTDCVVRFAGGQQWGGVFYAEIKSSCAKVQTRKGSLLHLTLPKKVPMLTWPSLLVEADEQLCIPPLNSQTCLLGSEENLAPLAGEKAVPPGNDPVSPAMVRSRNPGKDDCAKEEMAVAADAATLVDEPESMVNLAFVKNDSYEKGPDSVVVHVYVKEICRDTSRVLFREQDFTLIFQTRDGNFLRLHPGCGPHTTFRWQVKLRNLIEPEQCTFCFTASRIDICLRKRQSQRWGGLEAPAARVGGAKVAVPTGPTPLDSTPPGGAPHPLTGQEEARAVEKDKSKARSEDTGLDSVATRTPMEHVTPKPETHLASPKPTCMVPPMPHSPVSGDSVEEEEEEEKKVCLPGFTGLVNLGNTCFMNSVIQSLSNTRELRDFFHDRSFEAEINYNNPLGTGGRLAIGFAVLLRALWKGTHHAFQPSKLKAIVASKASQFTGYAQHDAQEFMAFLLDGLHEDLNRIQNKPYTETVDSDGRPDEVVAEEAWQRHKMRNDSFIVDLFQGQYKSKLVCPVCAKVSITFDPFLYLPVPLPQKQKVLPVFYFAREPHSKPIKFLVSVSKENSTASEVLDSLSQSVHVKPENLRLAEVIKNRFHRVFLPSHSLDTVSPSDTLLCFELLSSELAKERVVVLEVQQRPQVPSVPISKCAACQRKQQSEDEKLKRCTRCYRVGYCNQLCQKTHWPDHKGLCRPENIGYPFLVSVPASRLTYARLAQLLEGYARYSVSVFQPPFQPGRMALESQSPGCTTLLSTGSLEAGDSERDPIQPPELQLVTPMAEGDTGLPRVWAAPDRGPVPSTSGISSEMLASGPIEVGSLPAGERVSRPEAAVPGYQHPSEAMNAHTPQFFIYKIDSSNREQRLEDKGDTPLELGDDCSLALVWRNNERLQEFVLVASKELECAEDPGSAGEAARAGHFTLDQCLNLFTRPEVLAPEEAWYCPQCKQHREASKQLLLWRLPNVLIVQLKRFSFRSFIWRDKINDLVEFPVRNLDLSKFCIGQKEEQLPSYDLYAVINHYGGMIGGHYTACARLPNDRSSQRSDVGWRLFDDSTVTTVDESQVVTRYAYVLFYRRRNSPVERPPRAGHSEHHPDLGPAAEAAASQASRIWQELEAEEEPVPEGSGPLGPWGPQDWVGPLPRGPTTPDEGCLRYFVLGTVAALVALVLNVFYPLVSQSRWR
Method in brief: as §1

USP24 = USP24 (UniProt Q9UPU5)
Sequence of USP24 (Q9UPU5 whole entry): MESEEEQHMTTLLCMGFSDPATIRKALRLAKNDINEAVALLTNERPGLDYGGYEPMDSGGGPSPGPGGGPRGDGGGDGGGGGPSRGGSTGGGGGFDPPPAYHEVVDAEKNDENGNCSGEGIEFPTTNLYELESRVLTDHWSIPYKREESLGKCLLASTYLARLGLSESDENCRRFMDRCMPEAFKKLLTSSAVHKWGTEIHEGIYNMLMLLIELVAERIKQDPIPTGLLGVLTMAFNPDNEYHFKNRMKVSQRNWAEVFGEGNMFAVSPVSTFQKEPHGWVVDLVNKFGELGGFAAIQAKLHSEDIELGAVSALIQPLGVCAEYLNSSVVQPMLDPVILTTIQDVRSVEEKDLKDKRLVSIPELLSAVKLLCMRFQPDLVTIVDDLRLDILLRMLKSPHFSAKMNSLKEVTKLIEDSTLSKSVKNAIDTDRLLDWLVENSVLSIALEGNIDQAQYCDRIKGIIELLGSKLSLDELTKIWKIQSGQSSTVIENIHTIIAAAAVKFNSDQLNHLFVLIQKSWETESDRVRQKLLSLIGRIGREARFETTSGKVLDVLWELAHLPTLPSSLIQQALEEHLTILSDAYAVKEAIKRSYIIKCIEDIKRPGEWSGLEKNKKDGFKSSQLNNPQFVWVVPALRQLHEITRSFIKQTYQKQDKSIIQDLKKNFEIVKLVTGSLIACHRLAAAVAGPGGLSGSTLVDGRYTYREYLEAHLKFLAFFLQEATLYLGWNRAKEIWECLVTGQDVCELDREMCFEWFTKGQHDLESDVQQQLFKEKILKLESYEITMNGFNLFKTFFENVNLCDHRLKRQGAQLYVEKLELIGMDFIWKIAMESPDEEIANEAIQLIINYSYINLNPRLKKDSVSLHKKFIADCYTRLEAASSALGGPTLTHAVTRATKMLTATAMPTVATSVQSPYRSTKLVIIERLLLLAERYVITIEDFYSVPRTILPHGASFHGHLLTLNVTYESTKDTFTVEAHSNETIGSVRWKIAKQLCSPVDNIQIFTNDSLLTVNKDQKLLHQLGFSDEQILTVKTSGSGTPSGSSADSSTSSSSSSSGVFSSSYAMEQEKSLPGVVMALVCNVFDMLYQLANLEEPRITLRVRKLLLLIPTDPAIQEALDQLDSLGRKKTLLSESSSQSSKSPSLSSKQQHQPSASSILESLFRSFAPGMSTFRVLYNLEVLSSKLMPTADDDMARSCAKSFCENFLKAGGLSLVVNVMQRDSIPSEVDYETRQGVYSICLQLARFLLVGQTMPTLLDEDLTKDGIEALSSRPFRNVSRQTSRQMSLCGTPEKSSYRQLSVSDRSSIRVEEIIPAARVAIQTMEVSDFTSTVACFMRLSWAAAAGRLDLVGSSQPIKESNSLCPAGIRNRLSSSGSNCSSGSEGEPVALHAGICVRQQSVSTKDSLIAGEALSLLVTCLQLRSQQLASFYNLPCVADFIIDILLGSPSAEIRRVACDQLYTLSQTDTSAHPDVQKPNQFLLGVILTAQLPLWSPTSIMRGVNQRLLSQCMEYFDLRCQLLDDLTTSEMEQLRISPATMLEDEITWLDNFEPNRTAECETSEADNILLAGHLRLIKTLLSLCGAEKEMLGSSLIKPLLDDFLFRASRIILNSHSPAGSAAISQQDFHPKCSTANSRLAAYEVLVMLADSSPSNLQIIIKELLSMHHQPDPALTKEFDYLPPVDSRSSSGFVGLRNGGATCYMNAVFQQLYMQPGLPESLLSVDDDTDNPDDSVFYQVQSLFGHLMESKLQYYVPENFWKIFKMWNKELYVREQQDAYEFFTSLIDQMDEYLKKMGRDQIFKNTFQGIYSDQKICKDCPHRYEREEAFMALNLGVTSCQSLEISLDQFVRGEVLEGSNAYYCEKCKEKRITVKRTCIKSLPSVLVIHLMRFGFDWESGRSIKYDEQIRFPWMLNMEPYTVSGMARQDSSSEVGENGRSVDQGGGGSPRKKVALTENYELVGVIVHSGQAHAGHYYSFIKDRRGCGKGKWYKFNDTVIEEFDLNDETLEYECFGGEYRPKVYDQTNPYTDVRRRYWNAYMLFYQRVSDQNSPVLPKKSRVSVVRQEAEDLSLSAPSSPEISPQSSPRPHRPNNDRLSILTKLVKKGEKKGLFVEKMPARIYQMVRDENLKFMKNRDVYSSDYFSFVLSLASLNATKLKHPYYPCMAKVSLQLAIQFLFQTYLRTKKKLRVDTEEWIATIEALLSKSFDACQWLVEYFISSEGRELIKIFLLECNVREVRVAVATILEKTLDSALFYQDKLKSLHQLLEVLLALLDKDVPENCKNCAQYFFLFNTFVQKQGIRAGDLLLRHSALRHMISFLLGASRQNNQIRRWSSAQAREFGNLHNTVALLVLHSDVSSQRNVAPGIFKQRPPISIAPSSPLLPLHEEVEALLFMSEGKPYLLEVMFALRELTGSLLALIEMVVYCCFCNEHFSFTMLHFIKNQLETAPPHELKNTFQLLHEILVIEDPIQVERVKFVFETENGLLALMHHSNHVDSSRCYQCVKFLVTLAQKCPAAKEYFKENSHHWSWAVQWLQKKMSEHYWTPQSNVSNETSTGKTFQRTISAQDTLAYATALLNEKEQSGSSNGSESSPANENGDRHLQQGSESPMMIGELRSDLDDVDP
Method in brief: as §1

USP25 = molecular target: T2, USP25 (UniProt Q9UHP3)
T2 sequence (whole entry): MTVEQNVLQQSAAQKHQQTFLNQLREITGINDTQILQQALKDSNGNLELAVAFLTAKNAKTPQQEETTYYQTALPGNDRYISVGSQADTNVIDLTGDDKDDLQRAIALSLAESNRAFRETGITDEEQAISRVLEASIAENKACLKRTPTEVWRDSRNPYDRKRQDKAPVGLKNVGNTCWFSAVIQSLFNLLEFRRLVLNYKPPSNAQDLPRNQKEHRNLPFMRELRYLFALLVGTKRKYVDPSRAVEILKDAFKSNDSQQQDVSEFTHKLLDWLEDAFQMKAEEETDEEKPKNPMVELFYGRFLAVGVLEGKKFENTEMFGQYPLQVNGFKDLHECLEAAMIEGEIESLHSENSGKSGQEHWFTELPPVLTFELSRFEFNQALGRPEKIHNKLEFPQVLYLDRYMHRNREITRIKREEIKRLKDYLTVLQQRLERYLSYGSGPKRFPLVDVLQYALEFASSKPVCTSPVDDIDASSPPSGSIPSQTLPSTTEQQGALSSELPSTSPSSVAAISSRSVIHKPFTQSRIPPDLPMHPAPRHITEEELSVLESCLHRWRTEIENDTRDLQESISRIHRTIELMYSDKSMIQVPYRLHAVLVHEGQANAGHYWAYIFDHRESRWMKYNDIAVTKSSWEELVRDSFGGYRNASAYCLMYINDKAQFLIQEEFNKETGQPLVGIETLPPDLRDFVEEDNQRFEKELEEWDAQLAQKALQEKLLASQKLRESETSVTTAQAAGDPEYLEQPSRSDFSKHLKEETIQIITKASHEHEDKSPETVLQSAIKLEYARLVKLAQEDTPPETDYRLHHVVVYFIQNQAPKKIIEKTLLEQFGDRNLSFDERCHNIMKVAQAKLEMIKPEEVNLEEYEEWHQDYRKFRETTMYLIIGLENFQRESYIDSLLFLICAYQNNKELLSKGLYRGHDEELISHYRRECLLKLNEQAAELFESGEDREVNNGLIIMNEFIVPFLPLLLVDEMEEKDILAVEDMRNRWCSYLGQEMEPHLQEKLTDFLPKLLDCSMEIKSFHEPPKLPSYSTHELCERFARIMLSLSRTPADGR
Method in brief: as §1

USP28 = molecular target: T3, USP28 (UniProt Q96RU2)
T3 sequence (whole entry): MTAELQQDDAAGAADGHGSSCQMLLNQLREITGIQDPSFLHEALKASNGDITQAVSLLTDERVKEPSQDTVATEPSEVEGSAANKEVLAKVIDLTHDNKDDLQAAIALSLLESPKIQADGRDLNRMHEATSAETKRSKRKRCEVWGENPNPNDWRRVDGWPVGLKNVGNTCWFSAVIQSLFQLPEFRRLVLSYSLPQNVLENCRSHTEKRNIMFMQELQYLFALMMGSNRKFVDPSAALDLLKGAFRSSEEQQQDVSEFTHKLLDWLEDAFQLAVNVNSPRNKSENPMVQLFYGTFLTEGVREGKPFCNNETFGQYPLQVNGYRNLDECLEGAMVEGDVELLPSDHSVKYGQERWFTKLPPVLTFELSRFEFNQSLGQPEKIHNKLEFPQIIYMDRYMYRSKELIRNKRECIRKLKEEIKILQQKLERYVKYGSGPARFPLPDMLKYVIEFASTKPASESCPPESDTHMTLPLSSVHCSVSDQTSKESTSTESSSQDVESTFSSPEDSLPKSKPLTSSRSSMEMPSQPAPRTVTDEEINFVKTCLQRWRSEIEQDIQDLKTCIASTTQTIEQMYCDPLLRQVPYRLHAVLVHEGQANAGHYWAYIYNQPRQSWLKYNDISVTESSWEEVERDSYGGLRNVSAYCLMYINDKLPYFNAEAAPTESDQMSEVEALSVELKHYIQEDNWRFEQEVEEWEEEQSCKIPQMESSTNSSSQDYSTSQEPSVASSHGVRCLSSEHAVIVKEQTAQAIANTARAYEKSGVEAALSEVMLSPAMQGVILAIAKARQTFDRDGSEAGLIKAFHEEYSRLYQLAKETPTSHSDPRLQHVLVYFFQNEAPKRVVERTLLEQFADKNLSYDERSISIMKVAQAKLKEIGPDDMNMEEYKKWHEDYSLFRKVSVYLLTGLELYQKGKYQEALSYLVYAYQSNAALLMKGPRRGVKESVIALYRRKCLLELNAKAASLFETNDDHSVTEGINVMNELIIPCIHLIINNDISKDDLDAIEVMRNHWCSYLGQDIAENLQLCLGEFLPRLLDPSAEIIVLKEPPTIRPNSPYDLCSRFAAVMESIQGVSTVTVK
Method in brief: as §1

Measured: log2 ratio of Biotin-Ahx-Ub-VS probe labelling

CN(CCC(O)c1ccc(Br)cc1)C(=O)CCl (stereo not given)
inactive: USP16 0.00689 | USP19 -0.439 | USP24 -0.901 | USP25 -0.071 | USP28 -0.457
